TNF death inh – blocks TNF-alpha induced death of Jurkat FADD-/- cells | Jurkat FADD-/- TNF necroptosis rescue, ATP luminescence, 24 h; 0 = TNF only, 100 = no-TNF cells | activation (protection from cell death), % at 10 µM | 220,000 compounds, 0.068% hits;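 active = activation, meaning protection from cell death, of at least 50% relative to plate controls; inactive = activation below 50%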;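 also: necroptosis triggered by 40 ng/mL TNF-alpha added together with compound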
Hsp70 act – transcriptional activators of Hsp70; HeLa Hsp70 promoter luciferase reporter, luminescence; scaled: vehicle 0, proteasome-inhibitor control 100%; activation, % at 10 µM; 200,000 compounds, 0.04% hits;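 active = activation above the mean across all tested compounds plus 3 SD, cutoff set per campaign, cut at about 5.5% in these data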
S1P4 antagonist – human S1P4 receptor antagonism; O95977; S1P4-expressing cells, antagonist mode, reporter read-out; inhibition, % at 4.98 µM; 220,000 compounds, 0.26% hits; in the data active = inhibition above about 29%
Target sequence (O95977 whole entry, looked up): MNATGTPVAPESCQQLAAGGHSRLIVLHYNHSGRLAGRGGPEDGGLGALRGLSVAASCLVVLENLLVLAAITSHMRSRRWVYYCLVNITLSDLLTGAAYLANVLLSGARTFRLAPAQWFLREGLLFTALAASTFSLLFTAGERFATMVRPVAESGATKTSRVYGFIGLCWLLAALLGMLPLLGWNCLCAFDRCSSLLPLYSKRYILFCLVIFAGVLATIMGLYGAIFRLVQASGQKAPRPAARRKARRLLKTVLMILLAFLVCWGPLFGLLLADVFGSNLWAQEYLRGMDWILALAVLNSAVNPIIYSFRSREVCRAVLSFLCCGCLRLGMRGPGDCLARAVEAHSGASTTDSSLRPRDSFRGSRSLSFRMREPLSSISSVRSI
L929 necroptosis – blocks zVAD induced death of L929 cells. L929 zVAD necroptosis rescue, ATP luminescence, 24 h; with zVAD 60 µM. viability rescue, % at 10 µM. 220,000 compounds, 0.38% hits. AID 1377;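 active = activation, scaled between plate controls, above about 75%, limit read from the data; inactive = activation under that limit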
S1P4 agonist – activates the human S1P4 receptor | 220,000 compounds, 0.35% hits | S1P4-expressing cell line, agonist reporter assay | activation, % at 4.98 µM | O95977; in the data active = activation above about 11%
HSV replic up – HSV replication enhancement; HSV replication augmentation in cells, fold increase; maximum fold increase; 220,000 compounds, 0.005% hits; AID 1956; in the data active = maximum fold increase above about 1.5; tested in PC3 cells
zVAD death conf – confirmed blocker of zVAD induced death in L929 cells. shares compounds with L929 necroptosis. L929 zVAD-induced necroptosis rescue, ATP luminescence, 24 h. activation (protection from necroptosis), % at 10 µM. 760 compounds, 16% hits;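 active = mean protection from necroptosis of at least 50% over duplicate tests; inactive = mean protection below 50%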
A number is an active result. This is a sample that favours compounds with a hit; in the whole collection about 1% have one here.

Results for O=C(CCS(=O)(=O)c1ccccc1)Nc1nc(-c2cccs2)cs1 ?
TNF death inh: inactive; Hsp70 act: inactive; S1P4 antagonist: inactive; L929 necroptosis: inactive; S1P4 agonist: inactive; HSV replic up: inactive

How did CN1CCN(c2ccccc2NC(=O)c2cc3ccccc3o2)CC1 do in these assays?
TNF death inh: inactive; Hsp70 act: inactive; S1P4 antagonist: inactive; L929 necroptosis: 78; S1P4 agonist: inactive; HSV replic up: inactive; zVAD death conf: inactive

How did COC(=O)/C=C/c1ccc(OC(=O)c2ccncc2)cc1 do in these assays?
TNF death inh: inactive; Hsp70 act: inactive; S1P4 antagonist: inactive; L929 necroptosis: inactive; S1P4 agonist: inactive

Results for CCOC(=O)/C(=N/Nc1ccccc1)Sc1nnc(CCc2ccccc2)n1-c1ccccc1 ?
TNF death inh: inactive; Hsp70 act: inactive; S1P4 antagonist: inactive; L929 necroptosis: inactive; S1P4 agonist: inactive; HSV replic up: inactive

What do the screens show for `Cc1cc(C(=O)CN2C(=O)NC3(CCCC3)C2=O)c(C)n1-c1ccc2c(c1)OCO2`?
TNF death inh: inactive; Hsp70 act: inactive; S1P4 antagonist: inactive; L929 necroptosis: inactive; S1P4 agonist: inactive; HSV replic up: inactive

Results for Cc1ccccc1NC(=O)CSc1nc2cc3c(cc2cc1C)CCC3 ?
TNF death inh: inactive; Hsp70 act: inactive; S1P4 antagonist: inactive; L929 necroptosis: inactive; S1P4 agonist: inactive; HSV replic up: inactive

What do the screens show for `CC1CN(C(=O)/C(C#N)=C2\N=C(NC(=O)c3ccc(F)cc3)c3ccccc32)CC(C)O1` (stereo not drawn)?
TNF death inh: inactive; S1P4 antagonist: inactive; L929 necroptosis: inactive; S1P4 agonist: inactive; HSV replic up: inactive

Results for Cc1nn(-c2ccccc2)c(C)c1-c1cc(C(=O)N/N=C/c2cccnc2)[nH]n1 ?
TNF death inh: inactive; Hsp70 act: inactive; S1P4 antagonist: inactive; L929 necroptosis: 75; S1P4 agonist: inactive; HSV replic up: inactive; zVAD death conf: inactive

What do the screens show for `CC(=O)Nc1ccc(-c2csc(Nc3ncccn3)n2)cc1`?
TNF death inh: inactive; Hsp70 act: inactive; S1P4 antagonist: inactive; L929 necroptosis: 80; S1P4 agonist: inactive; HSV replic up: inactive; zVAD death conf: inactive

Results for CCOC(=O)C1=C(C)N=C2SCCC(=O)N2C1c1ccc(OC)cc1 (stereo not drawn) ?
TNF death inh: inactive; Hsp70 act: inactive; S1P4 antagonist: inactive; L929 necroptosis: inactive; S1P4 agonist: inactive; HSV replic up: inactive

Results for Cc1nc2ncccn2c1-c1csc(Nc2ccc(O)cc2)n1 ?
TNF death inh: inactive; Hsp70 act: inactive; S1P4 antagonist: inactive; L929 necroptosis: 88; S1P4 agonist: inactive; HSV replic up: inactive; zVAD death conf: inactive

Results for Cc1cnc(NC(=O)c2cc3ccccc3o2)s1 ?
TNF death inh: inactive; Hsp70 act: inactive; S1P4 antagonist: inactive; L929 necroptosis: 81; S1P4 agonist: inactive; HSV replic up: inactive; zVAD death conf: inactive

What do the screens show for `CCOc1ccc2nc(COC(=O)c3ccncc3)c(C(=O)c3ccccc3)[n+]([O-])c2c1`?
TNF death inh: inactive; S1P4 antagonist: inactive; L929 necroptosis: inactive; S1P4 agonist: inactive; HSV replic up: inactive

Results for Cc1cnc(N)c2c(=O)oc3ccccc3c12 ?
TNF death inh: inactive; Hsp70 act: inactive; S1P4 antagonist: inactive; L929 necroptosis: 84; S1P4 agonist: inactive; HSV replic up: inactive; zVAD death conf: inactive

Results for Cc1c(C(=O)Nc2c(C)n(C)n(-c3ccccc3)c2=O)oc2ccccc12 ?
TNF death inh: inactive; Hsp70 act: inactive; S1P4 antagonist: inactive; L929 necroptosis: inactive; S1P4 agonist: inactive; HSV replic up: inactive

How did COC(=O)c1ccc(NC(=O)Nc2ccc(OC)c(OC)c2)cc1 do in these assays?
TNF death inh: inactive; Hsp70 act: inactive; S1P4 antagonist: inactive; L929 necroptosis: 82; S1P4 agonist: inactive; HSV replic up: inactive; zVAD death conf: inactive

How did Oc1ccc(-c2csc(Nc3ncccn3)n2)cc1 do in these assays?
TNF death inh: inactive; Hsp70 act: inactive; S1P4 antagonist: inactive; L929 necroptosis: 78; S1P4 agonist: inactive; HSV replic up: inactive; zVAD death conf: 75

How did CCC(C)C(NC(N)=O)C(=O)Nc1ccc(C(=O)OC)cc1 (stereo not drawn) do in these assays?
TNF death inh: inactive; Hsp70 act: inactive; S1P4 antagonist: inactive; L929 necroptosis: 78; S1P4 agonist: inactive; HSV replic up: inactive; zVAD death conf: inactive

Bioassay records: PubChem, several laboratories
